Our source for the inhibition values is PubChem BioAssay.

Calls of active or inactive are those of the source. The rule behind the calls is not given here.

The target of this test is Pantothenate synthetase (Mycobacterium tuberculosis (strain ATCC 25618 / H37Rv)) (UniProt P9WIL5). In words: Recombinant Mtb pantothenate synthetase (PanC) inhibitors, coupled enzyme, confirmatory (AID 375).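 Note: 0% = full reaction with vehicle and 100% = no enzyme background.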 The settings on record: coupled enzyme assay; at 10 µM, active compounds read high.
Pantothenate synthetase (Mycobacterium tuberculosis (strain ATCC 25618 / H37Rv)), sequence (P9WIL5 whole entry, looked up): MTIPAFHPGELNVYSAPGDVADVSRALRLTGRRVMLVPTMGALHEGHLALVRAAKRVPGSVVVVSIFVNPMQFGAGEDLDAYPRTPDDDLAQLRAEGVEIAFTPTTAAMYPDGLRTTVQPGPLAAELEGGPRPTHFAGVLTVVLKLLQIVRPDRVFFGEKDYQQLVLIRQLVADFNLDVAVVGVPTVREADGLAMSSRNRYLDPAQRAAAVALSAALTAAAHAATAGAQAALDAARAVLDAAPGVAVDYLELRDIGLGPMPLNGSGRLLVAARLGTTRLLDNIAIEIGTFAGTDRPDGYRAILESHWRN
Consider `C=CCSc1n[nH]c(-c2ccc(OC)cc2)n1`, for which the inhibition was 0% (inactive).

`COCCCn1c2nc3ccccc3nc2c2c(=O)n(-c3ccccc3OC)cnc21`: the inhibition is 11% (inactive).

Consider `CC(=O)Oc1cc(C(C)C)c(OCCN(C)C)cc1C`, for which the inhibition is 11% (inactive).

With `COc1ccc(/C=N/n2c(SC)nnc2-c2ccccc2)cc1C`, the inhibition is 0% (inactive).

Turning to `CC(=O)C1=C(O)C(=O)N(Cc2ccco2)C1c1ccc(F)cc1` (stereo not given), the inhibition is 10% (inactive).

`CCCCSc1nnc([C@H](C)NC(=O)OC(C)(C)C)o1`: the inhibition is 2% (inactive).

For `Cc1ccc(C)c(/C(O)=C2\C(=O)C(=O)N(CCCN3CCOCC3)C2c2cccnc2)c1` (stereo not given), the inhibition was 2% (inactive).

Regarding `CCn1nnc(NC(=O)c2cc3ccccc3o2)n1`, the inhibition was 0% (inactive).

Regarding `COC(=O)CSc1cc(C)nc(NC(C)=O)n1`, the inhibition is 4% (inactive).

On to `Cn1c(=O)c2c(nc(SCCCC#N)n2Cc2ccccc2F)n(C)c1=O`, for which the inhibition is 0% (inactive).

As for `CCN(CC)C(=O)C1CCCN(c2ncnc3c2cnn3-c2ccc(Cl)cc2)C1` (stereo not given), the inhibition was 4% (inactive).

Consider `CCOc1ccccc1C(=O)Nn1c(C2CCC2)nc2ccccc2c1=O`, for which the inhibition is 0% (inactive).

Turning to `COC(=O)N1CC(c2ccccc2)CC1=O` (stereo not given), the inhibition was 4% (inactive).

As to `Cn1c(C(=O)OC(C(=O)NC2CCCC2)c2cccnc2)cc2sccc21` (stereo not given), the inhibition was 0% (inactive).

With `CSc1nc(N2CCOCC2)c2ccccc2n1`, the inhibition is 0% (inactive).

For the compound `CSc1cccc(NC(=O)C2CCN(S(C)(=O)=O)CC2)c1`, the inhibition was 0% (inactive).

`CCn1c(-c2cc(Br)ccc2O)n[nH]c1=S`: the inhibition is 0% (inactive).

As for `c1coc(CN2CN=C(Nc3nc4ccccc4s3)NC2)c1`, the inhibition is 0% (inactive).

`COc1cc(CN2CCSCC2)cc(OC)c1OC`: the inhibition was 0% (inactive).

Regarding `CC(C(=O)N1CCc2ccccc21)N1CCc2ccccc2C1` (stereo not given), the inhibition was 3% (inactive).

For the compound `COC(=O)c1[nH]c2cccc(C)c2c1NC(=O)CN1CCCc2ccccc21`, the inhibition is 1% (inactive).

For `CCSc1nnc(NC(=O)c2csc(C)c2)s1`, the inhibition was 1% (inactive).

For `O=C(NCCOC(=O)C1COc2ccccc2O1)C1COc2ccccc2O1` (stereo not given), the inhibition was 0% (inactive).

Consider `CCOC(=O)C(NC(C)=O)(NS(=O)(=O)c1ccccc1)C(F)(F)F` (stereo not given), for which the inhibition was 2% (inactive).

Consider `Cc1nnc(SCC(=O)N2CCN(S(=O)(=O)c3ccccc3)CC2)[nH]c1=O`, for which the inhibition was 0% (inactive).

`CCOc1ccc(NS(=O)(=O)c2cc(Cl)ccc2OC)cc1`: the inhibition was 4% (inactive).

As to `CN1C(=O)NC(NC(=O)C2CCCCC2)(C(F)(F)F)C1=O` (stereo not given), the inhibition is 0% (inactive).

With `Nc1ccc(S(=O)(=O)Nc2ccccn2)cc1`, the inhibition was 0% (inactive).

`CC(=O)Nc1ccc(NS(=O)(=O)C(F)(F)F)cc1`: the inhibition is 0% (inactive).

As to `COC(=O)Cc1cc(=O)n(-c2ccccc2)[nH]1`, the inhibition was 0% (inactive).

In the case of `COc1cc(S(=O)(=O)N(C)C)ccc1F`, the inhibition was 1% (inactive).

On to `COC(=O)C1=C(N)Oc2cc(C)[nH]c(=O)c2C1c1ccncc1` (stereo not given), for which the inhibition was 0% (inactive).

Turning to `CC(NC(=O)COc1ccccc1)C(=O)NC1=NCCS1` (stereo not given), the inhibition is 0% (inactive).

`S=c1[nH]nc(Cc2ccccc2)n1Cc1ccco1`: the inhibition is 0% (inactive).

For `C/C(N)=C(/C#N)C(=O)COC(=O)CCSc1ccccc1`, the inhibition is 0% (inactive).

Consider `COc1ccc(S(=O)(=O)Nc2ccccc2SC)cc1C`, for which the inhibition is 0% (inactive).

Turning to `Cc1nc(N2CCN(c3ncccn3)CC2)c2oc3ccccc3c2n1`, the inhibition is 2% (inactive).

As for `COc1cccc(NC(=O)C2CCCN2C(=O)Nc2cccc(F)c2)c1` (stereo not given), the inhibition is 0% (inactive).

In the case of `CCc1nc2sc3ccccc3c(=O)c2c(=O)n1Cc1ccco1`, the inhibition is 0% (inactive).

Take `CCOC(=O)CNC(=O)Nc1nnc(-c2ccc(OCC)cc2)o1`: the inhibition is 5% (inactive).

A word on the inhibition: it is the share of the control response that was lost under treatment.
